Screening data from PubChem.
CHO-K1 Ca antag – nonselective inhibitor or artifact in parental CHO-K1 cells. 360,000 compounds, 0.6% hits. inhibition, % at 3 µM. ATP-induced calcium, Fluo-8 fluorescence;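 active means inhibition above a per-plate cutoff, the plate's mean sample inhibition plus 3 SD, cut at about 24% in these data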;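 further: 0% = DMSO plus EC80 ATP and 100% = DMSO alone without ATP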
M4 antag – CHRM4 antagonism in calcium assay. 360,000 compounds, 0.73% hits. P08173. inhibition, % at 3 µM. CHO-hM4 cells, ACh EC80, Fluo-8 calcium fluorescence;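 active means inhibition above its plate's cutoff, the mean inhibition of sample wells plus 3 SD, cut at about 27% in these data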;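 further: 0% = acetylcholine EC80 with DMSO and 100% = DMSO without agonist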
Target sequence (P08173 whole entry, looked up): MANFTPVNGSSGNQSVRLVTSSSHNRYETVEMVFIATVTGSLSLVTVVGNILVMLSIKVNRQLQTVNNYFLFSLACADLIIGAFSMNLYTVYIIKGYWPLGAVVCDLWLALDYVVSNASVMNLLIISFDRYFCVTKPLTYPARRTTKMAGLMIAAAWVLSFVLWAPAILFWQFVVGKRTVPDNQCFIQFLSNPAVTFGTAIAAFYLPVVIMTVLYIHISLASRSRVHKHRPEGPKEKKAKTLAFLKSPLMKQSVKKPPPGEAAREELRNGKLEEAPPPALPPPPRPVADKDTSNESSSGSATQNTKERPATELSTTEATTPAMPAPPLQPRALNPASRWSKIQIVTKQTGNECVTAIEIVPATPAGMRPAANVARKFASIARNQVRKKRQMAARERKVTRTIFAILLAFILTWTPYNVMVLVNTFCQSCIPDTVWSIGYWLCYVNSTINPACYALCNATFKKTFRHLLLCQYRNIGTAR
M4 ag – CHRM4 agonism in calcium assay; P08173; CHO-K1 hM4/Gqi5, Fluo-8 calcium fluorescence; vehicle 0%, full acetylcholine response 100%; activation, % at 3 µM; 360,000 compounds, 0.14% hits; AID 624127;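 active means activation above the run mean over all test wells plus 3 SD, cut at about 32% in these data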;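 further: peak over basal fluorescence ratio per well then scaled between controls; 0% = DMSO wells and 100% = acetylcholine at EC100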
M1 ag parental – nonselective activator or artifact in parental CHO-K1 cells; Fluo-8 calcium fluorescence; scaled to maximal ATP response, vehicle zero; activation, % at 3 µM; 360,000 compounds, 0.48% hits; in the data active means activation above about 15%;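 further: untransfected CHO-K1 host cells lacking M1 receptor as counterscreen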
M1 PAM parental – nonselective activator or artifact in parental CHO-K1 calcium assay | ATP EC20, Fluo-8 calcium fluorescence; 0% at ATP EC20, 100% at ATP max | activation, % at 3 µM | 360,000 compounds, 0.02% hits;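 active means activation above the run cutoff, the mean activation of all test compounds plus 3 SD, cut at about 40% in these data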;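 further: peak over basal fluorescence ratio in a 140 s read after ATP addition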
M4 PAM – positive allosteric modulators of human muscarinic M4 receptor. CHO-K1 hM4/Gqi5, Fluo-8 calcium fluorescence, ACh EC20; 0% = ACh EC20, 100% = maximal ACh. AID 624126. activation, % at 3 µM. 360,000 compounds, 0.4% hits. P08173;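 active means activation above its plate's cutoff, the mean activation of sample wells plus 3 SD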
* = called active by the depositor. This is a sample that favours compounds with a hit; in the whole collection about 2% have one here.

SMILES	CHO-K1 Ca antag	M4 antag	M4 ag	M1 ag parental	M1 PAM parental	M4 PAM
Cc1ccc2nc(-c3ccccc3)cc(C(=O)N3CCN(S(=O)(=O)c4c(C)noc4C)CC3)c2c1	-15	8	3	1	15	17
CCCCCCCCCCCCCCCC[N+](C)(C)Cc1ccc(F)cc1	-21	36*	0	1	32	-10
O=C1c2cccc3c(N4CCCCC4)ccc(c23)C(=O)N1CCO	1	3	8	17*	1	-3
CCN(CC)CCC#CC(O)(c1ccccc1)C1CCCCC1 (stereo not drawn)	-20	94*	3	3	13	-25
Cn1nc(C(F)(F)F)c(/C=N/OC(=O)c2ccccc2)c1SCc1ccccc1Cl	-8	30*	-1	0	4	-24
CCc1ccc(OCc2nnc(SCc3ccc(C(=O)O)cc3)o2)cc1	1	-8	4	0	13	27*
O=C(NCCCCCCNC(=O)OCc1ccccc1)OCc1ccccc1	-4	6	-2	-1	-2	-2
CCOC(=O)Cc1csc(NC(=O)Nc2cccs2)n1	-11	3	13	16*	-21	-6
COc1ccc(-n2cnc3cc(NCc4ccccn4)ccc32)cc1	-11	12	0	0	-9	-4
CC1CCN(C(=O)CSc2nc3ccccc3[nH]2)CC1	-13	-13	0	0	21	14
O=C(COc1ccc2ccc(=O)oc2c1)Nc1cccc(S(=O)(=O)N2CCCCC2)c1	9	5	25	17*	-14	-9
O=C(CN1CCC(NC(=O)c2cccc(F)c2)CC1)NCc1cccs1	-4	-3	3	1	14	24*
O=C(O)c1ccc(CSc2nnc(-c3ccco3)n2-c2ccccc2)cc1	20	4	1	0	-14	0
OCCOc1nnnn1-c1ccccc1	-6	1	1	0	11	10
NC(=O)c1ccc(NC(=O)c2ccc3c(c2)CCN3S(=O)(=O)c2ccccc2)cc1	26*	15	8	2	-24	-13
O=C(c1ccccc1)c1ccc(O)cc1O	-3	9	18	16*	2	-4
Cn1c(=O)c(C(=O)NCc2ccc(F)cc2)c(O)c2ccccc21	-1	-4	1	0	5	7
COc1ccc(F)cc1Cn1nc(C(=O)O)c2ccccc2c1=O	-10	10	1	1	-27	-6
C#CCN(C[C@H]1[C@H](OC(=O)NCc2ccccc2)[C@H](OC(=O)NCc2ccccc2)C[C@@H](C(=O)OC)[C@H]1C(=O)OC)S(=O)(=O)c1ccc(C)cc1	38*	-3	4	0	-7	-9
O=C(Nc1cc(S(=O)(=O)N2CCOCC2)ccc1N1CCCC1)c1cccnc1Cl	-3	28*	0	0	-4	11
Cc1ccc(S(=O)(=O)Nc2ccc3nc(C)sc3c2)cc1	7	13	9	5	8	-2
O=C(O)/C=C/C(=O)N(CC1CCCO1)C1CC(=O)N(c2c(Cl)cccc2Cl)C1=O (stereo not drawn)	-6	-4	1	17*	18	3
O=S(=O)(c1ccc(NC(=S)Nc2ccccc2)cc1)N1CCOCC1	-14	-12	1	1	27	29*
CCCCCc1ccc(-c2ccc(=O)[nH]n2)cc1	-14	-3	-1	1	23	6
O=C(COC(=O)C1CC2C=CC1C2)Nc1cccc(S(=O)(=O)N2CCCCC2)c1 (stereo not drawn)	8	3	17	14	7	-15
Cc1cc(C)n(-c2nc3c(c(=O)[nH]c(=O)n3C)n2Cc2ccccc2)n1	25*	0	0	0	-5	10
CCCCN(C)Cc1c(C)[nH]c2ccc(C)cc2c1=O	-7	3	1	0	12	6
Cc1onc(-c2ccccc2)c1C(=O)NNC(=O)c1ccccc1O	-10	-16	1	1	9	8
Cc1cccc(CS(=O)(=O)c2nnc([C@H](Cc3ccccc3)NC(=O)OC(C)(C)C)o2)c1	1	67*	7	2	-5	-16
